Results reported in PubChem BioAssay (NCI).
About 83,000 compounds went through this panel and 20% of them were active in at least one assay; those are over-represented in the sample as a whole.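 The test compound was applied at a single concentration to cells in 96-well plates for 48 hours, and percent growth was recorded.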 A number with no mark means an inactive call. The source made the active and inactive calls. Rule for the calls: active = growth percent below 10; inactive = the rest.

system: HL-60(TB) leukemia; test: NCI-60 one-dose screen, 48 h (100 = growth as untreated, 0 = no growth, -100 = all killed); conditions: 10 µM unless noted

Structure (SMILES) | growth
Fc1ccc(CNc2c3ccccc3nc3ccccc23)cc1 | 21.3%
COc1cc(/C(C)=C(\c2ccc(Cl)cc2)c2ccc(OCCN3CCCC3)cc2)ccc1F | 38.4%
CCc1ccc(C2=C/C(=C/c3ccccc3)C(=O)N2CCc2ccc(S(N)(=O)=O)cc2)cc1 | 100%
O=C(Nc1ccc(/C=C2\SC(=O)N(Cc3ccc(OC(F)(F)F)cc3)C2=O)cc1)c1ccc(Cl)c([N+](=O)[O-])c1 | 71.3%
COc1cc2c(c(OC)c1OC)C(=O)CC(c1cccc(C(=O)Nc3ccc(C#N)cc3)c1)O2 (centres undefined) | 47%
O=S(=O)(NCCCNc1nccc(-c2c(-c3ccc(F)cc3)nc3sccn23)n1)c1ccc2ccccc2c1 | 34.8%
CN1CCN(Cc2ccc(NC(=O)c3cncc(C#Cc4cnc(N)c5ncccc45)c3)cc2Cl)CC1 | 21.5%
CC(C)(C#N)Nc1ccccc1 | 105%
N#C/C(C(=O)c1ccccc1)=C1/C(=O)Nc2ccccc21 | 106%
CC1CCN(CCCCCOc2ccc3oc4cc(Cl)ccc4c(=O)c3c2)CC1 | 43.4%
Cc1cc(C)c2c(n1)sc1c(Nc3ccc(Cl)cc3)ncnc12 | -19.1% (active)
N#C/C(=C\C=C\c1ccc(-c2cc(Cl)ccc2Cl)o1)c1nc2ccccc2s1 | 97.7%
CC1=C(CCCOC(=O)NCCCl)C2=C(C)C3(CC3)[C@@](C)(O)C(=O)C2=C1 | 44.7%
Cn1c(=O)c2[nH]c(C(O)C(O)C(O)C(O)CO)nc2n(C)c1=O (centres undefined) | 100%
